# Data reported in PubChem BioAssay (EPA / NIEHS).
# Inconclusive results are not listed. Calls of active or inactive are those of the source. How the source made its calls: active means hit-call score of the fitted dose curve at least 0.9, where 1 is the maximum; inconclusive means response in the unintended direction; inactive means score below 0.9.
# Legend:
# [1] = target: D(1A) dopamine receptor (Homo sapiens) (UniProt P21728); assay: NVS_GPCR_hDRD1: NovaScreen (NVS) G Protein-Coupled Receptor Assay for human Dopamine Receptor D1 (DRD1) (AID 2283269)
# Procedure, shortened: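 Radioligand displacement binding on membranes/protein extracted from HEK293 expressing human D1, cell-free; read 1 h after dosing by filter-based scintillation counting. Primary screen in duplicate at 25 uM, actives followed up in concentration series; signal loss versus DMSO baseline.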
# [2] = target: human Adrenergic, Beta 3 Receptor (Adrb3), ADRB3 (gene 155) (UniProt P13945); assay: NVS_GPCR_hAdrb3: NovaScreen (NVS) G Protein-Coupled Receptor Assay for human Adrenergic, Beta 3 Receptor (Adrb3) (AID 2283262)
# Description: NVS_GPCR_hAdrb3 is a biochemical, single-readout assay that uses extracted gene-proteins from SK-N-MC pretreated with isoproteronol and 8-bromo-cAMP in a cell-free assay. Measurements were taken 1 hour after chemical dosing in a 48-well plate.NVS_GPCR_hAdrb3 is one of one assay component(s) measured or calculated from the NVS_GPCR_hAdrb3 assay. It is designed to make measurements of radioligand binding, a form of binding reporter, as detected with scintillation counting signals by Filter-based radiodetection technology.Data from the assay component NVS_GPCR_hAdrb3 was analyzed into 1 assay endpoint. This assay endpoint, NVS_GPCR_hAdrb3, was analyzed in the positive analysis fitting direction relative to DMSO as the negative control and baseline of activity. Using a type of binding reporter, loss-of-signal activity can be used to understand changes in the binding as they relate to the gene ADRB3. Furthermore, this assay endpoint can be referred to as a primary readout, because the performed assay has only produced 1 assay endpoint. To generalize the intended target to other relatable targets, this assay endpoint is annotated to the gpcr intended target family, where the subfamily is rhodopsin-like receptor.
# Binding assays used specific radioligands (tritiated, iodinated) with non-radioactive competitive displacement ligands in agonist or antagonist protocols (as indicated) and various reference compounds and inhibitors to titrate specific binding to receptors and transporters. Most enzyme assays (CYPs, kinases, phosphatases, proteases, HDACs) used recombinant protein and specific substrates (fluorescence mostly, some colorimetric and radioactive) and inhibitors, followed by a biochemical separation of substrate and product. All assays for the biochemical HTS were initially run in duplicate at a single concentration (10 uM for CYP450 assays and 25 uM for all others). […] Each assay was run with positive and negative controls, and concurrent controls on every plate. The follow-up (secondary) screen tested active chemical-pairs in concentration series, as well as a few additional assays not tested in the primary screen, some selected negative inactives, and several cases re-run in the concentration series for confirmatory purposes.
# [3] = target: human Dopamine Receptor D4.4 (DRD4.4), DRD4 (gene 1815) (UniProt P21917); assay: NVS_GPCR_hDRD4.4: NovaScreen (NVS) G Protein-Coupled Receptor Assay for human Dopamine Receptor D4.4 (DRD4.4) (AID 2283264)
# Procedure, shortened: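 Radioligand displacement on human DRD4.4 from CHO-derived membranes, 1 hour incubation, bound counts read by filtration and scintillation. Primary screen in duplicate at 25 uM; actives followed up in concentration series.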
# [4] = target: human Dopamine Receptor D2 (DRD2), DRD2 (gene 1813) (UniProt P14416); assay: NVS_GPCR_hDRD2s: NovaScreen (NVS) G Protein-Coupled Receptor Assay for human Dopamine Receptor D2 (DRD2) (AID 2283266)
# Procedure, shortened: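 Radioligand displacement used human DRD2 membranes extracted from CHO cells and was read by filter-based scintillation counting after 1.5 hours. Primary screening was in duplicate at 25 uM. Loss of signal versus DMSO was fitted, with concentration series in follow-up.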
# [5] = target: human Endothelin Receptor Type B (ETB), EDNRB (gene 1910) (UniProt P24530); assay: NVS_GPCR_hETB: NovaScreen (NVS) G Protein-Coupled Receptor Assay for human Endothelin Receptor Type B (ETB) (AID 2283267)
# Procedure, shortened: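 Human astrocytoma cell membranes; radioligand competitive binding read by filter scintillation counting 4 hours after dosing. Single-concentration duplicate screen at 25 uM, then singleton concentration-response up to 50 uM; loss of signal versus DMSO.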
# [6] = target: human Endothelin Receptor Type A (ETA), EDNRA (gene 1909) (UniProt P25101); assay: NVS_GPCR_hETA: NovaScreen (NVS) G Protein-Coupled Receptor Assay for human Endothelin Receptor Type A (ETA) (AID 2283265)
# Procedure, shortened: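 Cell-free radioligand displacement using SH-SY5Y-derived protein, 3 h incubation, filter-based scintillation counting. Primary screen in duplicate at 25 uM; actives then run in concentration-response up to 50 uM; loss of binding fitted versus DMSO.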
# [7] = target: Beta-2 adrenergic receptor (Homo sapiens) (UniProt P07550); assay: NVS_GPCR_hAdrb2: NovaScreen (NVS) G Protein-Coupled Receptor Assay for human Adrenergic, Beta 2 Receptor (Adrb2) (AID 2283261)
# Procedure, shortened: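 Filter-based radioligand binding using receptor prepared from CHO cells, 1 h incubation, scintillation counting. Primary screen in duplicate at 25 uM, actives retested in concentration series; loss of binding relative to DMSO.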
# [8] = target: human Histamine 1 Receptor (H1), HRH1 (gene 3269) (UniProt P35367); assay: NVS_GPCR_hH1: NovaScreen (NVS) G Protein-Coupled Receptor Assay for human Histamine 1 Receptor (H1) (AID 2283268)
# Procedure, shortened: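 Cell-free radioligand displacement at human H1 receptor, 1 h, filter scintillation counting; primary screen 25 uM in duplicate, hits in concentration series; loss of binding fitted vs DMSO.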
# [9] = target: Muscarinic acetylcholine receptor M1 (Homo sapiens) (UniProt P11229); assay: NVS_GPCR_hM1: NovaScreen (NVS) G Protein-Coupled Receptor Assay for human Muscarinic, M1 Receptor (AID 2283270)
# Procedure, shortened: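 Cell-free radioligand displacement using membrane protein extracted from CHO cells, read by filter-based scintillation counting 1 h after dosing. Loss of bound signal fitted versus DMSO; primary screen single concentration 25 uM in duplicate, actives followed by concentration series.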
# [10] = target: Type-1 angiotensin II receptor (Homo sapiens) (UniProt P30556); assay: NVS_GPCR_hAT1: NovaScreen (NVS) G Protein-Coupled Receptor Assay for human Angiotensin II receptor type 1 (AT1) (AID 2283263)
# Procedure, shortened: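 Membranes from KAN-TS cells; radioligand competitive displacement, 3 h, filtration and scintillation counting. Single-point duplicate screen at 25 uM, then concentration-response up to 50 uM for hits; loss of signal fitted versus DMSO.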
# human Dopamine Receptor D4.4 (DRD4.4), DRD4 (gene 1815), sequence (P21917 whole entry, looked up): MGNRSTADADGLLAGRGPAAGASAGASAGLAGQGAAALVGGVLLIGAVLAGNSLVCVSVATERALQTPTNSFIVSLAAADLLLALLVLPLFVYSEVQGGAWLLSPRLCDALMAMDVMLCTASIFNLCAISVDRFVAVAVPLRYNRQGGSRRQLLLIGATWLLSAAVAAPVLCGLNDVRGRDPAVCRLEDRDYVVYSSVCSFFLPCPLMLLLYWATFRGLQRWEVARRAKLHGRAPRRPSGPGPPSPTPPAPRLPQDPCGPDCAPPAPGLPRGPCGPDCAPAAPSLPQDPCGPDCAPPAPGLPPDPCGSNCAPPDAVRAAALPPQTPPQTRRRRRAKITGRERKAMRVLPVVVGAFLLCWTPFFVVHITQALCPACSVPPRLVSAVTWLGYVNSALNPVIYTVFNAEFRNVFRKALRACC
# D(1A) dopamine receptor (Homo sapiens), sequence (P21728 whole entry, looked up): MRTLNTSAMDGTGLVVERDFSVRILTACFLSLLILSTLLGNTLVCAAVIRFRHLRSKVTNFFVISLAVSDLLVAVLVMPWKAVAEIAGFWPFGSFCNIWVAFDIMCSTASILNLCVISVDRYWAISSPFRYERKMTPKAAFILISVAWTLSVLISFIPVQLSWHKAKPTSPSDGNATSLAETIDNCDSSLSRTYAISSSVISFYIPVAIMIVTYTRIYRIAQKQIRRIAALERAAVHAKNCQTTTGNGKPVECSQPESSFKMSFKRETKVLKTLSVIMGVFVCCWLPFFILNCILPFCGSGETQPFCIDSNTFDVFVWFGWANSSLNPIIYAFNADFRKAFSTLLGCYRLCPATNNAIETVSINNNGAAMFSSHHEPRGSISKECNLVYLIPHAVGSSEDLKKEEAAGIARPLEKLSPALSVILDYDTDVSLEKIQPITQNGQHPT
# human Dopamine Receptor D2 (DRD2), DRD2 (gene 1813), sequence (P14416 whole entry, looked up): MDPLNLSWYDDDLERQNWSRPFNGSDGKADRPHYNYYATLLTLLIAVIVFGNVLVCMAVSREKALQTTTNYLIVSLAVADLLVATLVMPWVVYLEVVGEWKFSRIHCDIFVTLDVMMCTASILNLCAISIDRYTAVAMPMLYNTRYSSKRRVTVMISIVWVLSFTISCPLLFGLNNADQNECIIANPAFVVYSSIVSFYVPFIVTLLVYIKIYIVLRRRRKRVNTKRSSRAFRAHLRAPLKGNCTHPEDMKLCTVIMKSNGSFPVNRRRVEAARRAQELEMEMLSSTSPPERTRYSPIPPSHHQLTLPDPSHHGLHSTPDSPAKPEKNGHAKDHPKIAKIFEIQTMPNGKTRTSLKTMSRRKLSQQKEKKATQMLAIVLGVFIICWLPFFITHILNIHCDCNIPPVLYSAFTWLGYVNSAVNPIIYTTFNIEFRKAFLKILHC
# Beta-2 adrenergic receptor (Homo sapiens), sequence (P07550 whole entry, looked up): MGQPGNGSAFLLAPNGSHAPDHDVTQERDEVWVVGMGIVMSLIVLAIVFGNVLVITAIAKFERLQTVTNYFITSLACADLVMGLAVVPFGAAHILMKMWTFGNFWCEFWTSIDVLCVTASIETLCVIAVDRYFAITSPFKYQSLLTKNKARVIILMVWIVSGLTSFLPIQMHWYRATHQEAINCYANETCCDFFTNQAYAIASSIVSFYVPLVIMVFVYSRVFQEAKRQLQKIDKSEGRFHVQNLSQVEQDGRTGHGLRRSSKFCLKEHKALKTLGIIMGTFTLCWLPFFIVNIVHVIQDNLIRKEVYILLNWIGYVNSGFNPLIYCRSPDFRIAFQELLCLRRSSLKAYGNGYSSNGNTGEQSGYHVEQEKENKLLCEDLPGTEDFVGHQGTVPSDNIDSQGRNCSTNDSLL
# Muscarinic acetylcholine receptor M1 (Homo sapiens), sequence (P11229 whole entry, looked up): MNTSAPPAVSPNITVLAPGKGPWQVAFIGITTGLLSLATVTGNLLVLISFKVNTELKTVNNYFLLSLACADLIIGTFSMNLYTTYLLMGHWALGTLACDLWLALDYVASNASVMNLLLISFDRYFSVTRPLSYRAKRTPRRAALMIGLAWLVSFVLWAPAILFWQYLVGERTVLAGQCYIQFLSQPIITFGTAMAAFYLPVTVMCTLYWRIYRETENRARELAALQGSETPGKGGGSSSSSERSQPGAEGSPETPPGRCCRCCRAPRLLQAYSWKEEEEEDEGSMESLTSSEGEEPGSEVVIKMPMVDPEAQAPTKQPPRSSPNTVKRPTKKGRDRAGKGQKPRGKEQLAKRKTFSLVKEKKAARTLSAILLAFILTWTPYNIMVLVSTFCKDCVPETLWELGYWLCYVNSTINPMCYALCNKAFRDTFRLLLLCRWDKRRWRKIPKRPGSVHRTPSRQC
# human Adrenergic, Beta 3 Receptor (Adrb3), ADRB3 (gene 155), sequence (P13945 whole entry, looked up): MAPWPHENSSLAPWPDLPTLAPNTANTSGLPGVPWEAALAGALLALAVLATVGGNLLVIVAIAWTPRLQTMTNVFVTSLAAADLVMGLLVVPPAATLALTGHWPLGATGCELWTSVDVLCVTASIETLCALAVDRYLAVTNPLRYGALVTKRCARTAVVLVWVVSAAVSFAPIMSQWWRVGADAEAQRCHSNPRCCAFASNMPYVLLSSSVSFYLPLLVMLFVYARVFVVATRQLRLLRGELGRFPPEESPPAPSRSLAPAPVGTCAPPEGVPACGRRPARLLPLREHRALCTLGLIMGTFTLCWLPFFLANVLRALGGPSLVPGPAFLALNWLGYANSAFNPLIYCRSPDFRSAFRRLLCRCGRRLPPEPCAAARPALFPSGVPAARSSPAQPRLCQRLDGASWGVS
# human Histamine 1 Receptor (H1), HRH1 (gene 3269), sequence (P35367 whole entry, looked up): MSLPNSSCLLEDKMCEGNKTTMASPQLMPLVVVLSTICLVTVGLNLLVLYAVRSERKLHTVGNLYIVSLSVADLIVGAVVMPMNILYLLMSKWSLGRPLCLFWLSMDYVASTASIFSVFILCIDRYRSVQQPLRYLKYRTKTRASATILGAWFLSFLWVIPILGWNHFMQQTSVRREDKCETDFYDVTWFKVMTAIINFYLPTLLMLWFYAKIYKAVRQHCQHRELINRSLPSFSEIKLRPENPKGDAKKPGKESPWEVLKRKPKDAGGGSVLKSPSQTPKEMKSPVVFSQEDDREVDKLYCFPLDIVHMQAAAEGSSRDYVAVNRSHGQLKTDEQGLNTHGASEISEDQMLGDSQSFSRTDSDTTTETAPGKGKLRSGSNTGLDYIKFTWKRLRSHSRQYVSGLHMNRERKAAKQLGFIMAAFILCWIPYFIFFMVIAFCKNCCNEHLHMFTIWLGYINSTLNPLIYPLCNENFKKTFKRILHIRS
# human Endothelin Receptor Type B (ETB), EDNRB (gene 1910), sequence (P24530 whole entry, looked up): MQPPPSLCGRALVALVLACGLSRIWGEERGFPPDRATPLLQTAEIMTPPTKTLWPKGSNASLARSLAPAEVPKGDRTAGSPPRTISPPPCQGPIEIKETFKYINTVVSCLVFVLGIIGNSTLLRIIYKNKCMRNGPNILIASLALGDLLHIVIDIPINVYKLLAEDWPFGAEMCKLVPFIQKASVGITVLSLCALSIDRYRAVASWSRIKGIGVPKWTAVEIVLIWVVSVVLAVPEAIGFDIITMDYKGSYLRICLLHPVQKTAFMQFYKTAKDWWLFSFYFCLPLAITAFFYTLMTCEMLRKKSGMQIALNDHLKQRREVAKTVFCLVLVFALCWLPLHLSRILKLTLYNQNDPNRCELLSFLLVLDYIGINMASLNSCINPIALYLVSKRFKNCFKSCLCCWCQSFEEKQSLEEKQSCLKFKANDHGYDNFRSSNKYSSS
# Type-1 angiotensin II receptor (Homo sapiens), sequence (P30556 whole entry, looked up): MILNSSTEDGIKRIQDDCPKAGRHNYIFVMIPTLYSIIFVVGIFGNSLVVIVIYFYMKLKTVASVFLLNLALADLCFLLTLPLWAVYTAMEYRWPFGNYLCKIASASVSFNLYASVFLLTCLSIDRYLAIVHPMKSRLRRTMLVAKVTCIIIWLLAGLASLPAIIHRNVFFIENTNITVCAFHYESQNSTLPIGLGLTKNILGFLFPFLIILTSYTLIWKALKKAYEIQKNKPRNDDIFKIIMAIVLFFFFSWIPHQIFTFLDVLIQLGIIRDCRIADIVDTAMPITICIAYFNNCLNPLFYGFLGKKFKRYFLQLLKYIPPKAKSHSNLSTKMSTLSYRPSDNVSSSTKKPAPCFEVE
# human Endothelin Receptor Type A (ETA), EDNRA (gene 1909), sequence (P25101 whole entry, looked up): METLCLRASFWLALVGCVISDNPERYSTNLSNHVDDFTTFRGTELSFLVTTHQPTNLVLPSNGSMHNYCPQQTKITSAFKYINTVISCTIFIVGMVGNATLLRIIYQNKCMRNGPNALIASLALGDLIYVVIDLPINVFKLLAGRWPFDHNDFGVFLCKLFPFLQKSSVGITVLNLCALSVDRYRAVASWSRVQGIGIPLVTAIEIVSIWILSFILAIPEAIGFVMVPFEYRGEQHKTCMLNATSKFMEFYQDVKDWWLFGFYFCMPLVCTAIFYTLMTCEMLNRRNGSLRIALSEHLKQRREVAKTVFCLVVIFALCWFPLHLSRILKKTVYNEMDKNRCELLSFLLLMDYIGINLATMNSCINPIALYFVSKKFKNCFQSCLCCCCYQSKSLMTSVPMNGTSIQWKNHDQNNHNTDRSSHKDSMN
compound,measurement,setting,value
CCCCCCCCCCCCCC[N+](C)(C)C,AC50,[1],4.57 µM (active)
CC(=O)NC1(c2cccc(F)c2)CCN(CC[C@@]2(c3ccc(Cl)c(Cl)c3)CN(c3ccccc3)C(=O)CO2)CC1,AC50,[2],34.2 µM (active)
same,AC50,[3],13.2 µM (active)
same,AC50,[4],11 µM (active)
same,AC50,[1],14.8 µM (active)
CCC(=C(c1ccc(O)cc1)c1ccc(OCCN(C)C)cc1)c1ccccc1,outcome,[3],inactive
same,AC50,[4],0.647 µM (active)
same,AC50,[1],1.71 µM (active)
CC(=O)CC(C)(C)O,outcome,[2],inactive
same,outcome,[5],inactive
N#C[C@@H]1CC(F)(F)CN1C(=O)CNC1CC2CCC(C1)N2c1ncccn1 (some centres undefined),AC50,[6],9.53 µM (active)
CN1CCN(c2ccccc2/C=C2\SCCN(c3ccc(Cl)c(Cl)c3)C2=O)CC1,AC50,[7],0.199 µM (active)
Cc1oc(-c2ccccc2)nc1CCOc1ccc(C[C@H](Nc2ccccc2C(=O)c2ccccc2)C(=O)O)cc1,outcome,[3],inactive
same,AC50,[8],35.5 µM (active)
same,AC50,[1],12.1 µM (active)
same,outcome,[9],inactive
c1ccc2cc3c(ccc4ccccc43)cc2c1,AC50,[3],35.5 µM (active)
CCCCCCCCCCCCc1ccccc1S(=O)(=O)O,AC50,[7],21.7 µM (active)
same,AC50,[10],8.83 µM (active)
same,AC50,[3],9.01 µM (active)
same,AC50,[4],18.5 µM (active)
same,AC50,[8],25.2 µM (active)
same,AC50,[1],6.99 µM (active)
same,AC50,[9],18.4 µM (active)
CC1=C(/C=C/C(C)=C/C=C/C(C)=C/C(=O)O)C(C)(C)CCC1,AC50,[3],1.8 µM (active)
CCCCCCCC(=O)O,outcome,[9],inactive
CC[C@H](c1ccc(O)cc1)[C@@H](CC)c1ccc(O)cc1,outcome,[2],inactive
same,AC50,[4],6.99 µM (active)
NC(=O)N1C(=O)C(C(=O)c2cc(Cl)cs2)c2cc(F)c(Cl)cc21 (centres undefined),outcome,[1],inactive
COc1ccc([N+](=O)[O-])cc1N,AC50,[4],7.93 µM (active)
CCCOc1sc(C(=O)N2CCC(c3cc(CN)ccc3F)CC2)c(C)c1Br,AC50,[7],7.53 µM (active)
same,AC50,[2],33.5 µM (active)
same,AC50,[3],16.9 µM (active)
same,AC50,[4],9.42 µM (active)
same,AC50,[8],18.2 µM (active)
same,AC50,[1],3.56 µM (active)
same,AC50,[9],8.67 µM (active)
O=C(O)Cc1cc(I)c(Oc2cc(I)c(O)c(I)c2)c(I)c1,outcome,[10],inactive
CCN(CC)CCNc1ccc(CNC=O)c2sc3ccc(OC)cc3c(=O)c12,AC50,[7],28.3 µM (active)
same,AC50,[4],18.8 µM (active)
same,AC50,[8],7.5 µM (active)
same,AC50,[1],7.31 µM (active)
same,AC50,[9],4.7 µM (active)
NC(=O)N(O)[C@@H]1C=C[C@H](Oc2cccc(Oc3ccc(F)cc3)c2)C1,outcome,[7],inactive
same,outcome,[2],inactive
same,outcome,[4],inactive
same,AC50,[1],25 µM (active)
CC(C)(C)c1ccc(O)c(C(C)(C)C)c1,outcome,[6],inactive
C#C[C@]1(O)CC[C@H]2[C@@H]3CCC4=CC(=O)CC[C@@H]4[C@H]3CC[C@@]21C,outcome,[5],inactive
